Experimental data taken from PubChem BioAssay AID1724 (National Center for Advancing Translational Sciences (NCATS), 2009).
Inconclusive results are not listed. Active and inactive are the calls of the source. Calls follow the shape of the dose curve; as a rule, active = well fitted inhibition curve with a large enough effect; inconclusive = small, poorly fitted or top-dose-only effect, or effect the other way; inactive = no such curve, though single readings can be large or run the other way.

Assay: Confirmation Concentration-Response Assay for Inhibitors of the ERK Signaling Pathway using a Homogeneous Screening Assay
Conditions: HEK293 cells, hormone-stimulated phospho-ERK AlphaScreen; series mostly up to 40.9 µM
From the text: qHTS Assay for Inhibitors of the ERK Signaling Pathway using a Homogeneous Screening Assay
NIH Chemical Genomics Center [NCGC]
NIH Molecular Libraries Screening Centers Network [MLSCN]
Assay Submitter (PI): Dr. Wei Zheng, NCGC/NIH
The Ras/extracellular-signal-regulated kinase (ERK) mitogen activated protein (MAP) kinase signaling pathway (ERK1/2 cascade) plays is a key role in transmitting signals from the cell surface to the nucleus (Nishida and Gotoh 1993; Chang and Karin, 2001). The cascade is initiated by the small G-protein Ras, which recruits Raf […], where activation occurs. Alternatively, this pathway can be activated by elevating intracellular cAMP.
Activation of the ERK pathway is essential in increased cell division and cell survival. Sustained and constitutive activation of the ERK pathway, however, has been linked to uncontrolled cell proliferation, increased cell survival, and tumor progression. Thus, the ERK has been as an attractive target for cancer chemotherapy in the past few years (Sebolt-Leopold and Herrera, 2004). Given its physiological and pathological importance, assessment of ERK phosphorylation has been broadly performed in both basic research and drug discovery. Most assays for the measurement of ERK phosphorylation use the antibody-based detection methods, such as western blot and ELISA. These assays require multiple reagent additions with cell wash steps and are not suitable for high-throughput screening.
The current cell-based ERK phosphorylation assay was performed using AlphaScreen platform. AlphaScreen is a two bead-based proximity-dependent chemical energy transfer luminescent assay platform. The assay reagents (ERK SureFire(TM) kit) were supplied from TGR BioSciences (Australia). In the presence of specific antibodies, phosphorylated ERK will bring "donor" and "acceptor" beads to a proximity range (<200 nm), and subsequently lead a chemical luminescent reaction upon exciting donor beads with 680 nm laser. To exclude the assay-related false positives, we used a biotinylated rabbit IgG to perform counter-screen. The biotinylated antibody mimics the phosphorylated ERK1/2 for bringing streptavidin coated beads and protein-A coated beads to a proximity range for the AlphaScreen detection.
NCGC Assay Protocol Summary:
HEK293 cells stably expressing type-1 vasopressin receptor (V1b) were maintained in DMEM medium (Invitrogen, Carlsbad, CA) at 37C under a humidified atmosphere containing 5% CO2 and 95% air. The medium contained 10% FBS, 2 mM L-glutamine, non-essential amino acid, pyruvate and 50 U/ml penicillin and 50 ug/ml streptomycin (Invitrogen). The aliquots of frozen cells were stored at -135C and used for the compound screening. All compounds were screened as titrations from 0.6 nM to 46 uM final concentration. Vasopressin was used to stimulate the ERK phosphorylation pathway. The ERK phosphorylation in cells was determined using an AlphaScreen assay kit provided by PerkinElmer. Data were normalized to the controls for basal activity (DMSO only) and 100% activation (25 nM vasopressin). AC50 values were determined from concentration-response data modeled with the standard Hill equation.
(1) Seed 4 ul/well of resuspended frozen HEK293 cells containing 2000 cells in white 1536-well plates for overnight with 1% FBS at 37C under a humidified atmosphere containing 5% CO2 and 95% air.
(2) Add 23 nL compounds in DMSO solution. The final titration was 0.6 nM to 46 uM.
(3) Incubate at 37C for 30 min.
(4) Dispense 0.5uL vasopressin (25 nM in final)
(5) Incubate at 37C for 5 min.
(6) Dispense 0.5uL of 1:2 diluted 5x lysis buffer.
(7) Incubate at 37C for 10 min.
(8) Dispense 1.5uL of mixture of activation buffer and reaction buffer with AlphaScreen beads (streptavidin donor beads and protein-A acceptor beads, 10 ng/well for each).
(9) Incubate at room temperature for 5 hr.
(10) Detect the assay plate in an EnVision plate reader (PerkinElmer) using the AlphaScreen detection mode.
[…]

Compound | Potency
O=C(Nc1ccc(N2CCN(C(=O)c3ccco3)CC2)c(Cl)c1)c1cc2ccccc2o1 | 7.94 µM (active)
CCC(=O)N1CCN(c2ccc(NC(=O)c3cc4ccccc4o3)cc2Cl)CC1 | 12.6 µM (active)
C/C(=N\Nc1nnc(-c2ccccc2)c(-c2ccccc2)n1)c1cccc([N+](=O)[O-])c1 | inactive
COc1ccc(N=C2C(=Nc3ccc(OC)cc3)N(c3ccc(OC)cc3)C(=S)N2C)cc1 | 15.8 µM (active)
Cc1sc2ncnc(Sc3nnnn3-c3ccc(Cl)cc3)c2c1C | inactive
CCN(C1CCCCC1)S(=O)(=O)c1ccc(S(=O)(=O)NCc2ccncc2)cc1 | inactive
CCOC(=O)c1ccc(NC(=O)c2cccc(S(=O)(=O)N3CCOCC3)c2)cc1 | 25.1 µM (active)
COc1ccc(C(=O)Nc2ccc(-c3ccc(C)o3)cc2)cc1S(=O)(=O)N1CCOCC1 | 10 µM (active)
CN(C)CCCn1cc(C2=C(c3c[nH]c4ccccc34)C(=O)NC2=O)c2ccccc21 | 1.26 µM (active)
CN(C)c1ccc(-c2ccc3ncnc(NCc4ccccc4)c3c2)cc1 | 15.8 µM (active)
CCCN1C(=O)/C(=C2/C=Cc3ccccc3N2CC)SC1=S | 11.2 µM (active)
C=C[C@@]1(C)CC(=O)[C@@]2(O)[C@@]3(C)[C@@H](O)CCC(C)(C)[C@@H]3[C@H](O)[C@H](OC(C)=O)[C@@]2(C)O1 | inactive
Cc1cccc(CNc2ncnc3ccc(-c4cccnc4)cc23)c1 | 12.6 µM (active)
Cc1sc2ncnc(Nc3ccccc3)c2c1C | inactive
COc1ccc2[nH]cc(CCNc3ncnc4ccc(-c5ccc(C(=O)N(C)C)cc5)cc34)c2c1 | 31.6 µM (active)
N#CC(C#N)=c1ccc2c(c1)N1C3=C(CCCC3)CC3CCCCC31N=2 (configuration not stated) | 5.01 µM (active)
COc1ccc(C(=O)Nc2cccc(C(C)=O)c2)cc1S(=O)(=O)N1CCOCC1 | inactive
O=C(Nc1ccc(N2CCN(C(=O)c3ccccc3)CC2)cc1)c1cc2ccccc2o1 | 12.6 µM (active)
CS(=O)(=O)CCNCc1nc(-c2ccc3ncnc(Nc4ccc(OCc5cccc(F)c5)c(Cl)c4)c3c2)cs1 | inactive
O=C1c2ccccc2C(=O)c2c1cccc2N1CCCC1 | 17.8 µM (active)
Cn1nc(-c2ccc(Cl)cc2)nc2c(=O)n(C)c(=O)nc1-2 | inactive
O=C(Nc1ccc(-c2cn3ccsc3n2)cc1)c1ccc(F)c(S(=O)(=O)N2CCOCC2)c1 | 12.6 µM (active)
